# L major viab – reduces viability of Leishmania major promastigotes. resazurin fluorescence viability. inhibition, % at 10 µM. 200,000 tested, 9% active. AID 1063; in the data active = inhibition above about 50%;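 note: promastigotes grown with compound for 44 hours at 28 °C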
# CHOP inhibitor – inhibitors of CHOP induction in ER stress response; AID 2732; CHO-K1 CHOP-promoter luciferase, tunicamycin-induced, 15-18 h; 220,000 tested, 3.8% active; inhibition, % at 10 µM;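 active = compounds that reduced the stress-induced luciferase reporter signal by more than about 70% of percent inhibition, limit read from the data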
# Arbovirus inh – blocks arbovirus infection; arbovirus infection cell-based antiviral screen; inhibition, % at 10 µM; 200,000 tested, 0.37% active; AID 1251; in the data active = inhibition above about 30%
# WT yeast gro inh – growth inhibition of WT yeast, mitochondrial fusion screen | 190,000 tested, 2.1% active | AID 1362 | inhibition, % at 10 µM | mitochondrial fusion phenotypic screen, WT strain; in the data active = inhibition above about 58%; tested in S. cerevisiae
# A number is an active result; i = inactive; nt = not tested or not shown. This is a sample that favours compounds with a hit; in the whole collection about 12% have one here.
SMILES,L major viab,CHOP inhibitor,Arbovirus inh,WT yeast gro inh
O=C(Cc1cccc2ccccc12)N/N=C1\CCCc2ccccc21,63.6,91.8,i,nt
Nc1cc(S(=O)(=O)N2CCCCC2)ccc1Oc1ccccc1,i,i,i,i
CC(CN1c2ccccc2Sc2ccccc21)N(C)C (configuration not stated),i,i,i,i
O=[N+]([O-])c1ccccc1S(=O)(=O)Oc1ccccc1/C=N/n1cnnc1,72,i,i,i
CC(/C=N/n1c(-c2ccco2)n[nH]c1=S)=C\c1ccccc1,i,i,i,73
COc1ccccc1NC(=S)N(Cc1ccco1)Cc1cc2ccc(C)c(C)c2[nH]c1=O,i,i,i,i
CN1C[C@@H]2C(c3ccc(C(F)(F)F)cc3)C3(c4cccnc4)CC2(C3)[C@H]1c1ccccc1 (some centres not stated),nt,i,nt,nt
CC1CCCN(c2ncnc3c2cnn3-c2ccc(Cl)cc2)C1 (configuration not stated),nt,76,i,i
Fc1ccc(Nc2cccc3nccnc23)cc1,50.4,i,i,i
Cc1cc(NCCN2CCOCC2)n2nc(C)c(-c3ccc(Cl)cc3)c2n1,94,i,i,i
FC(F)(F)c1ccc(C2[C@H]3CN(Cc4cccnc4)[C@H](c4ccccc4)C34CC2(c2ccccc2)C4)cc1 (some centres not stated),nt,i,nt,nt
O=C(CCNC(=O)c1ccccc1Cl)Nc1ccc(Cl)c(C(F)(F)F)c1,51,i,i,i
COc1ccc(OC)c(/C=C/C(=O)N2C(=O)c3cccc(N)c3C2=O)c1,i,90,i,i
COc1ccccc1OCC(=O)Nc1cccc(-c2nnc(-c3ccco3)o2)c1,i,i,i,i
CCc1ccccc1NCC(=O)Nc1ccc(Cl)c(C(F)(F)F)c1,i,79,i,80
CN(Cc1ccccc1)C(=O)COC(=O)c1cncc(Br)c1,i,i,i,i
O=C(N/N=C/c1ccc(O)cc1O)/C(=C/c1ccccc1)CCO,98,i,i,i
O=C(Cc1cccs1)NCCSc1c(-c2ccc(Cl)cc2)[nH]c2ccccc12,i,i,i,i
COc1ccc([N+](=O)[O-])cc1NC(=S)NC(NC(=O)C(c1ccccc1)c1ccccc1)C(Cl)(Cl)Cl (configuration not stated),i,72.8,i,i
CCC1CC2CC(NC(C)=O)C1C2 (configuration not stated),i,i,i,i
CN(C)/C=C1\SC(=S)N(N2C(=O)C3C4C=CC(C4)C3C2=O)C1=O (configuration not stated),i,i,i,i
CCn1nc(C(=O)OC(C(=O)c2c[nH]c3ccccc23)c2ccccc2)c2ccccc2c1=O (configuration not stated),100,i,i,i
Cc1ccccc1N1CCN(c2ncnc3scc(-c4cccs4)c23)CC1,i,i,i,65
CCCCn1c(NC(=S)Nc2ccccc2)nc2ccccc21,80,i,i,i
CCCNC(=O)c1cc2nc(-c3ccccc3)cc(C(F)(F)F)n2n1,i,i,i,i
SMILES,L major viab,CHOP inhibitor,Arbovirus inh,WT yeast gro inh
CSC1=C(C#N)C(=O)NC(c2ccc(Cl)cc2)S1 (configuration not stated),nt,i,nt,nt
CCc1sc(C(=O)Nc2cccc(C(C)=O)c2)cc1C,i,i,i,i
Cc1ccccc1/C=C/C1=NCCN1,nt,99,nt,nt
O=C(COc1cc(Cl)c(Cl)cc1Cl)Nc1cccc(O)c1,nt,79,nt,nt
O=C(/C=C/Nc1cccc(C(F)(F)F)c1)C(F)(F)F,i,i,i,65
O=C(CSc1cccc[n+]1[O-])CSc1cccc[n+]1[O-],99,i,i,i
Cc1ccc(NC2=C/C(=N/S(=O)(=O)c3cccs3)c3ccccc3C2=O)cc1,99,98,i,i
CCCc1nc2oc3cc(OC)ccc3c(=O)c2c(=O)n1Cc1ccco1,i,i,i,i
CCCCOc1ccc(NC(=O)C(=O)NCCCn2ccnc2)cc1,i,i,i,i
Cc1cc(NCCO)nc(N2CCOCC2)n1,i,i,i,i
Cc1cccc(NC(=S)NC(C)(C)CC(C)(C)C)c1,i,84.7,i,68.5
C=CCNC(=O)c1onc(CSc2ccc(OC)cc2)c1C(=O)O,i,i,i,i
CC(C)OC(=O)c1cc(C(=O)c2cc(Br)ccc2O)coc1=N,i,i,i,i
CCOC(=O)c1ccc2c(c1)nc(SCC(=O)c1ccco1)n2CC,i,i,i,i
CCN(CC)S(=O)(=O)c1cccc(C(=O)/C=C2/N(C)c3ccccc3C2(C)C)c1,i,i,i,i
Cc1ccc2cc(CN(CCCN(C)C)C(=S)NCc3ccccc3)c(=O)[nH]c2c1C,95,i,i,i
O=C1CC(c2ccco2)Cc2nc(N3CCc4ccccc4C3)ncc21 (configuration not stated),i,i,i,i
O=C(CSc1nnc(-c2cc3ccccc3cc2O)n1Cc1ccco1)c1ccc(F)cc1,i,85,i,i
O=C(O)CCC(=O)N1CCCC1C(=O)O (configuration not stated),nt,i,nt,nt
CCN1C(=O)C2(C(C(=O)c3cc4ccccc4o3)=C(O)C(=O)N2CCCN(C)C)c2ccccc21 (configuration not stated),nt,i,nt,nt
CSCCCNC(=S)N(C)CC(=O)Nc1ccc(C)cc1,i,i,i,i
COC(=O)c1[nH]c2ccc(C)cc2c1NC(=O)C(C)N1CCN(C2CCCCC2)CC1 (configuration not stated),i,i,i,i
COc1ccc(NC(=O)NC23CC4(C)CC(C)(CC(C)(C4)C2)C3)cc1,95,70,i,i
Cc1sc2nc(CSCC(=O)Nc3ccccc3C#N)[nH]c(=O)c2c1C,i,i,i,i
CNCC(C)COc1ccccc1OCc1ccccc1 (configuration not stated),99,i,i,i
SMILES,L major viab,CHOP inhibitor,Arbovirus inh,WT yeast gro inh
COc1ccc(S(=O)(=O)N2CCN(c3ccccc3OC)CC2)cc1OC,i,i,49,i
CCOC(=O)c1c(N)n(CCOC(=O)c2cccs2)c2nc3ccccc3nc12,60.3,i,i,i
CCOc1ccc(NC(=O)COc2ccc(C(=O)NCCc3ccccc3)cc2)cc1,i,i,i,i
O=S(Cc1ccc(Br)cc1)Cc1nnc(SCc2c(F)cccc2Cl)n1-c1ccccc1 (configuration not stated),i,74,i,77
COc1ccccc1N1CCN(S(=O)(=O)c2ccc(Br)s2)CC1,i,i,i,i
CNC(=S)Nc1cccc(S(=O)(=O)NC2=NCCC2)c1,i,i,i,i
O=C1CN(C(=O)c2ccc(Cl)c(S(=O)(=O)N3CCc4ccccc43)c2)c2ccccc2N1,nt,i,nt,nt
CCc1nnc(NC(=O)CSc2nc(C)cc(C)c2C#N)s1,i,i,i,i
O=C(CCNS(=O)(=O)c1ccc(Br)s1)Nc1ccc(Cl)cc1,81,i,i,i

# High-throughput results deposited in PubChem by several laboratories.
